The source of these data is PubChem BioAssay (NCATS).

Inconclusive results are not listed. Values without a mark were called inactive. The source made the active and inactive calls. Unless noted, the call rests on the fitted dose curve; in most records, active means well fitted curve in the direction sought with a large enough effect; inconclusive means small, poorly fitted or top-dose-only effect, or another doubt; inactive means no such curve, though single readings can be large; an effect the other way counts as inactive or inconclusive.

The nature of assay [1]: S16 Schwann cell PMP22 intronic element firefly luciferase assay (AID 624032). Further: nearly all actives have a fitted effect of over 30% in size. A digest of the protocol:
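Rat S16 Schwann cells stably carrying firefly luciferase driven by a PMP22 intronic element, in 10% FBS, treated 24 h at 37 C. ONE-Glo luminescence normalized to PTC124 control and DMSO (0%); curves classed by r2, magnitude and activity.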

Assay [2] can be described thus: S16 Schwann cell PMP22 intronic element beta-lactamase assay (AID 624044; calls by dose curve; further: nearly all actives have a fitted effect of over 15% in size). The settings on record: S16 rat Schwann cells, PMP22 element beta-lactamase FRET, 24 h; ratio activity, negative = inhibition: at 38.3 µM (top of the series). A digest of the protocol: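 Rat S16 Schwann cells with beta-Lac driven by a PMP22 intronic element, compound-treated 24 h at 37 °C. LiveBLAzer FRET B/G read: 460 nm normalized to potassium clavulanate vs DMSO; 535 nm FRET as viability; concentration-effect curves classified.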

For the next assay, the system named is 7G8. Nature of the assay: qHTS profiling for inhibitors of Plasmodium falciparum proliferation (AID 504749). Further: nearly all actives have a fitted effect of over 60% in size. Further: potency means the concentration at half of the fitted maximal effect. The settings on record: P. falciparum in erythrocytes, SYBR Green DNA, 72 h; series mostly up to 28.7 µM. An outline of the steps:
(§1)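 P. falciparum-infected erythrocytes (0.3% parasitemia, 2.5% hematocrit) incubated with compound 72 h at 37 C, 5% CO2. Parasite DNA detected by SYBR Green after lysis, overnight at room temperature; normalised to 0.29 uM artemisinin and DMSO.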

The next assay relates to CP266. The assay is described as above. As to conditions: P. falciparum in erythrocytes, SYBR Green DNA, 72 h; series mostly up to 28.7 µM. An outline of the steps:
as §1

For the next assay, the system named is DIV17. The description is as above. As to conditions: P. falciparum in erythrocytes, SYBR Green DNA, 72 h; series mostly up to 28.7 µM. An outline of the steps:
as §1

In a further assay the test system is PC26. The description is as above. As to conditions: P. falciparum in erythrocytes, SYBR Green DNA, 72 h; series mostly up to 28.7 µM. A digest of the protocol:
as §1

In a further assay the test system is TAB109. The description is as above. As to conditions: P. falciparum in erythrocytes, SYBR Green DNA, 72 h; series mostly up to 28.7 µM. A digest of the protocol:
as §1

Another assay deals with W2. The description is as above. The settings on record: P. falciparum in erythrocytes, SYBR Green DNA, 72 h; series mostly up to 28.7 µM. An outline of the steps:
as §1

In assay [3] the target is ATP-dependent 6-phosphofructokinase (Trypanosoma brucei brucei) (UniProt O15648). Nature of the assay: qHTS Assay to Find Inhibitors of T. brucei phosphofructokinase: hit validation (AID 492961). A digest of the protocol:
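Luminescence from ADP-Glo reports ADP generated as T. brucei PFK (1.25 nM) phosphorylates 0.5 mM fructose-6-phosphate using 0.1 mM ATP. Reactions ran 45 min at room temperature, pH 8.0.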

ATP-dependent 6-phosphofructokinase (Trypanosoma brucei brucei), sequence (O15648 whole entry, looked up): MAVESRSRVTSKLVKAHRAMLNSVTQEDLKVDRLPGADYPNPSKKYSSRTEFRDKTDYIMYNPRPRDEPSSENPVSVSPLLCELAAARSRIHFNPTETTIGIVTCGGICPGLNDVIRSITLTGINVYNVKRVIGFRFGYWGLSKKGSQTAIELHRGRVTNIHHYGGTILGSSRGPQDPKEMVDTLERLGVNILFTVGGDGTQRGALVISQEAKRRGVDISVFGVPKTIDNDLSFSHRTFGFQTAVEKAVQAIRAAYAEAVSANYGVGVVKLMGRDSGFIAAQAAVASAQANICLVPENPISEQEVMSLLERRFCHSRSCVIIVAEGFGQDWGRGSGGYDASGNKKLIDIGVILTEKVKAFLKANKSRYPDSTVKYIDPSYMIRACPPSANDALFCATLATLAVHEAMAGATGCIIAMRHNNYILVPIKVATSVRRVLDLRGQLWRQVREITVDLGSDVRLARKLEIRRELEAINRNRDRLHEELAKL

For `C[C@]12C=CC(=O)C=C1CC[C@@H]1C2CC[C@]2(C)OC(=O)CCC12` (some centres undefined), the Potency entry (in [1]; in [2]; with 7G8; in the assay on CP266; with DIV17; in the assay with PC26) was “inactive” in each case. Further, the Potency result with TAB109 and with W2 was “inactive” each time.
`C[C@]12CCC3C(CCC4=C(Cl)C(=O)CC[C@@]43C)C1CCC2O` (some centres undefined): the Potency result with CP266, in the assay on DIV17, with PC26 and in the assay on W2 was “inactive” throughout.
Take `CCCCCc1cc(O)c2c(c1)OC(C)(C)C1CC=C(C)CC21` (centres undefined): the Potency in the assay with 7G8 was 708 nM (active); in the assay on CP266, 12 µM (active); with DIV17, 1.51 µM (active); in the assay with PC26, 1.9 µM (active); with TAB109, 3.16 µM (active); in the assay on W2, 1.51 µM (active).
Regarding `O=C1CC2OCC=C3CN4CC[C@]56c7ccccc7N1C5C2[C@H]3C[C@H]46` (some centres undefined), the outcome in assay [3] was inactive. Besides, the Potency entry (in [1]; in the assay with DIV17; in the assay with PC26) was “inactive” each time. For the same compound, the Potency in the assay with 7G8 was 11200 nM (active); with W2, 3.38 µM (active).
For `CCC/C=C/C=C/C(=O)OC1/C(=C/C(=O)OC)CC2CC(C(C)O)OC(=O)CC(O)CC3CC(OC(C)=O)C(C)(C)C(O)(CC4C/C(=C/C(=O)OC)CC(/C=C\C(C)(C)C1(O)O2)O4)O3` (centres undefined), in [1], the Potency result was “inactive”. The Potency in the assay with 7G8 is 708 nM (active); with DIV17 it was 0.953 µM (active); in the assay on PC26 it was 0.953 µM (active); with TAB109, 2.51 µM (active); in the assay on W2, 0.953 µM (active).
Consider `CCCCCC(O)C1C(=O)OC(C)C(O)\C=C/C=C\C=C/C=C\C=C(\C)C(O)C(O)C(O)CC(O)CC(O)CC(O)CC(O)CC1O` (centres undefined), for which the Potency entry (in assay [1]; in the assay with 7G8; in the assay on CP266; in the assay with DIV17; in the assay with PC26; in the assay with TAB109) was “inactive” throughout. Also, in the assay with W2, the Potency entry was “inactive”.
Consider `COc1ccc2c3c1O[C@H]1[C@@H](O)C=C[C@H]4C(C2)NCCC341` (some centres undefined), for which the Potency entry (in assay [1]; in the assay on 7G8; in the assay on CP266; in the assay with DIV17; in the assay with PC26; with TAB109) was “inactive” in each case. Further, the Potency entry with W2 is “inactive”.
